Data on nine molecules can be found in PubChem BioAssay (NCI).

The nature of the assay: NCI Yeast Anticancer Drug Screen. Data for the mec2-1 strain (AID 157). The settings on record: S. cerevisiae mec2-1 strain, hits give high values. The protocol:
Growth inhibition of yeast strains with defined genetic alterations is measured as a screen for potential anti-cancer activity. Selected strains with alterations in DNA damage repair or cell cycle control were exposed to compounds and growth inhibition was measured relative to vehicle treated controls. The strain used in this assay is mec2-1

Setting [1] is: at 5.0 µM (retest, dose inferred, filed as 0.5).
The mark [2] stands for this setting: at 50.0 µM (retest, dose inferred, filed as 5.0).

About 79,000 compounds went through this panel and 15% of them were active in at least one assay; those are over-represented in the sample as a whole. Active and inactive are the calls of the source. Cut-off read from the data, not from the text of the source: active = growth inhibition above about 70%; inactive = the rest.

On to `COC1CC(CC2CCC(C)C(C(C)C(=O)O)O2)OC2(OC(C)(C3CCC(C)(C4OC(C5OC(O)(CO)C(C)CC5C)CC4C)O3)CC2C)C1C` (configuration not stated), for which the growth inhibition was -2% (inactive) (at 1.2 µM); -7% (inactive) (at 3.7 µM); 28% (inactive) under setting [1]; 12% (inactive) (at 11.0 µM); 90% (active) (at 33.0 µM); 95% (active) under setting [2]. Also, the growth inhibition is 90% (active) (at 50.0 µM) and 97% (active) (at 100.0 µM).
On to `CC1CN=C(Nc2ccccc2)S1` (configuration not stated), for which the growth inhibition (at 1.2 µM) was -49% (inactive); the growth inhibition (at 3.7 µM) was -67% (inactive); the growth inhibition under setting [1] was 100% (active); the growth inhibition (at 11.0 µM) is -80% (inactive); the growth inhibition (at 33.0 µM) was -40% (inactive); the growth inhibition under setting [2] is 100% (active). Also, the growth inhibition reads like this: (at 50.0 µM) 88.8% (active); (at 100.0 µM) -60% (inactive).
Regarding `CCCCN(CCCC)CC(C(C)=O)C(c1ccccc1)c1c(O)c2ccccc2oc1=O` (configuration not stated), the growth inhibition runs as follows: (at 1.2 µM) 3% (inactive); (at 3.7 µM) 2% (inactive); under setting [1], 25% (inactive); (at 11.0 µM) -1% (inactive); (at 33.0 µM) -1% (inactive); under setting [2], 25% (inactive). Besides, the growth inhibition runs as follows: (at 50.0 µM) 69.6% (inactive); (at 100.0 µM) 5% (inactive).
As for `ClCCN(CCCl)c1ccc(C=NCCCCN=Cc2ccc(N(CCCl)CCCl)cc2)cc1`, the growth inhibition by setting is: under setting [1], 10% (inactive); under setting [2], 47% (inactive); (at 50.0 µM) 47% (inactive).
As for `CC(=O)Nc1ccccc1[As](O[As](c1ccccc1)c1ccccc1NC(C)=O)c1ccccc1` (configuration not stated), the growth inhibition by setting is: under setting [1], 24% (inactive); under setting [2], 100% (active); (at 50.0 µM) 99.6% (active).
Taken in the same sequence, the figures for `CCc1cc2c(cc1O)C(C)(C)CCC2(C)C` were -2% (inactive), -7% (inactive) and 97.8% (active).
Taken in the same sequence, the figures for `Oc1c(Cl)c(Cl)c(Cl)c(Cl)c1Cl.[Cu+2]` were 18% (inactive), 99% (active) and 89.8% (active).
Turning to `CCOP(=O)(OCC)/C(C#N)=C/c1cccc(Br)c1`, the growth inhibition is -4% (inactive) under setting [1], 90% (active) under setting [2] and 87.2% (active) (at 50.0 µM).
Consider `O=S(=O)([O-])[O-].[OH3+].[OH3+].[OH3+].[Ru+2].c1ccccc1`, for which the growth inhibition is -1% (inactive) under setting [1], -2% (inactive) under setting [2] and 92.2% (active) (at 50.0 µM).
